# Active and inactive are the calls of the source. The call rests on the fitted dose curve; in most records, active means well fitted cell-killing curve with a large enough effect in the repeat runs; inconclusive means weak or mixed curves, or effect the other way; inactive means flat fitted curve, though single readings scatter.
# Experiment: qHTS assay to identify small molecule HDAC inhibitors - cell viability counter screen (AID 1259365); further: nearly all actives have a fitted effect of over 50% in size
# Details: HCT-116 viability, CellTiter-Glo ATP luminescence, 2 h; series mostly up to 92.4 µM; activity change, negative = cytotoxicity: at the top concentration
# Source text: U.S. Tox21 Program National Center for Advancing Translational Sciences [NCATS] NIH Chemical Genomics Center [NCGC] U.S. Environmental Protection Agency [EPA] National Institutes of Environmental Health Sciences [NIEHS] National Toxicology Program [NTP] U.S. Food and Drug Administration [FDA] Tox21 Assay Overview: Histone deacetylases (HDACs) are a group of epigenetic enzymes that regulate gene expression by histone deacetylation. HDACs are capable of introducing epigenetic modifications and such aberrations contribute to the onset and progression of several human diseases, thus making HDACs a popular therapeutic target. For identifying endogenous class I/II HDAC inhibitors a homogenous, luminogenic HDAC I/II cell based assay was used to measure the relative activity of class I and II HDACs from cells. Wild type HCT-116 cells were used to screen Tox21 compound libraries for identifying class I/II HDAC inhibitors.
# Tox21 Assay Protocol Summary: HCT-116 cells were dispensed at 1,500 per well in 5uL of culture medium into white solid bottom 1536-well plates (Greiner Bio-One, Monroe, NC) using a Multidrop Combi (Thermo Scientific, Waltham, MA) dispenser. The assay plates were incubated at 37 C and 5% CO2 for an overnight, and then 23nL of compounds dissolved in DMSO and positive control were transferred using a Pintool station (Wako, San Diego, CA). The assay plates were incubated at 37C and 5% CO2 for 2hr. After compound treatment, 4uL of CellTiter-Glo reagent (Promega Corporation, Madison, WI) was added to each well of the assay plates using Flying Reagent Dispenser (FRD, Aurora Discovery, San Diego, CA) and incubated the assay plates at room temperature for 30min. The luminescence signal was quantified using a ViewLux plate reader (Perkin Elmer, Shelton, CT).
# On the % scale 0 is the no-effect control and ±100 the full control effect.
SMILES,"activity change, negative = cytotoxicity",outcome
CCOC(=O)C(SP(=S)(OC)OC)c1ccccc1 (stereo not given),-10.9% (inactive),
NC1(c2ccccc2)CCCCC1,-3.9% (inactive),
C=C(C)[C@H]1CN[C@H](C(=O)O)[C@H]1CC(=O)O,4.27% [at 42.5 µM] (inactive),
CC[C@H](N)c1ccccc1,-7.76% (inactive),
CCCCCCC1CCOC1=O (stereo not given),1.22% (inactive),
Brc1c(Br)c(Br)c(Br)c(Br)c1Br,1.6% [at 8.39 µM] (inactive),
CCOC1Oc2ccc(OS(C)(=O)=O)cc2C1(C)C (stereo not given),-0.82% (inactive),
CCC(=O)c1ccc(Cl)cc1,1.42% (inactive),
C[C@H](CN1CCOCC1)C(C(=O)N1CCCC1)(c1ccccc1)c1ccccc1,-12.4% (inactive),
COP(=O)(O)OC,0.836% (inactive),
O=[N+]([O-])CCO,-1.99% (inactive),
O=C(CCl)NCO,0.971% (inactive),
CN(CCO)CCO,6.51% (inactive),
CCNc1nc(NCC)nc(SC)n1,4.62% (inactive),
Cc1ccc(-c2nc3ccc(C)cn3c2CC(=O)N(C)C)cc1,-0.39% [at 42.5 µM] (inactive),
CCOC(=O)CC(SP(=S)(OC)OC)C(=O)OCC (stereo not given),,inactive
C/C(=N\NC(=O)Nc1cc(F)cc(F)c1)c1ncccc1C(=O)O,,inactive
C=CCCC#N,-0.0582% (inactive),
Cl/C=C/CCl,2.88% (inactive),
OP(O)c1ccccc1,0.118% (inactive),

SMILES,"activity change, negative = cytotoxicity",outcome
CCN(CCO)CCn1c(Cc2ccccc2)nc2c1c(=O)n(C)c(=O)n2C,-0.0485% [at 42.5 µM] (inactive),
COc1ccc(CN2CCNCC2)c(OC)c1OC,1.87% [at 42.5 µM] (inactive),
CCN[C@H](C)Cc1cccc(C(F)(F)F)c1,-4.53% (inactive),
CCOC(=O)COc1ccc(Cl)cc1Cl,-4.75% (inactive),
COP(=O)(OC)O/C(C)=C/C(=O)N(C)C,-1.08% (inactive),
BrCC1CO1 (stereo not given),-0.296% (inactive),
Cc1cccc2sc3nncn3c12,5.01% (inactive),
CNC(=O)Oc1ccccc1C(C)C,-2.35% (inactive),
BrCc1ccc(Br)cc1,-1.03% (inactive),
OCC(Cl)CCl (stereo not given),1.7% (inactive),
Cc1ccc2cc(C)ccc2c1,-1.14% (inactive),
COc1ccc2c(C(=O)c3ccc(Cl)cc3)c(C)n(CC(=O)O)c2c1,0.863% [at 42.5 µM] (inactive),
O=C(O)CBr,-7.62% (inactive),
O=S1(=O)OCCO1,-3.09% (inactive),
S=C=S,-0.842% (inactive),
Cn1c(N)nc2c3cccnc3ccc21,-1.56% (inactive),
COc1ccc(C=O)cc1O,0.189% (inactive),
C[N+]1(C)CCCCC1,0.356% (inactive),
C=C(Cl)CCl,-2.33% (inactive),
C#CC(C)(C)O,-0.817% (inactive),

# — PubChem BioAssay (Tox21)
